Screening results as filed in PubChem BioAssay.
An excerpt weighted towards active compounds, which were near 2% of everything screened.
CHT inh: human CHT choline transport inhibition. Q9GZV3. CHT-expressing cells, membrane potential dye, choline response; stronger effect = lower value. B-score at 10 µM. 0.86% of 310,000 active. AID 488975;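 active means B-score over 3 SD under the library average, and starting fluorescence ratio not unusually high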;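 further: choline stimulus applied at its EC90 after an EC20 pre-addition; B-score computed on integrated fluorescence ratio after choline addition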
TAG inh: reduces triacylglycerol accumulation in H9c2 cells; Nile Red lipid (TAG) fluorescence; cells loaded with 200 µM oleic acid; inhibition, % at 12.5 µM; 0.66% of 230,000 active; AID 651582;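 active means pattern-corrected inhibition of lipid staining of at least 50% with the nuclear-stain viability signal not falling by more than 50%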;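 further: 0% = DMSO wells and 100% = triacsin C control wells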
CHT PAM: human CHT allosteric activation | 0.49% of 310,000 active | AID 488977 | CHT-expressing cells, membrane potential dye, choline EC20; stronger effect = higher value; LV-AA mutant CHT in HEK293 cells | B-score at 10 µM;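 active means initial fluorescence not abnormally high and integrated response B-score, plate-corrected, over 3 SD above library mean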
Kir21 block: inhibitors of mouse Kir2.1 inward-rectifier potassium channel | P35561 | HEK293-Kir2.1, FluxOR thallium flux fluorescence; stronger effect = lower value | B-score at 10 µM | 0.85% of 310,000 active | AID 1672;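 active means fluorescence ratio B-score at or below minus 3 SD of library scores, with starting-brightness B-score within 2 SD, cut at about -4.2 in these data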;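 further: channel flux triggered by added potassium and thallium sulfate stimulus; B-score of peak minus minimum fluorescence over baseline after thallium stimulus; more negative B-score means stronger Kir2.1 block with less thallium influx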
Target sequence (P35561 whole entry, looked up): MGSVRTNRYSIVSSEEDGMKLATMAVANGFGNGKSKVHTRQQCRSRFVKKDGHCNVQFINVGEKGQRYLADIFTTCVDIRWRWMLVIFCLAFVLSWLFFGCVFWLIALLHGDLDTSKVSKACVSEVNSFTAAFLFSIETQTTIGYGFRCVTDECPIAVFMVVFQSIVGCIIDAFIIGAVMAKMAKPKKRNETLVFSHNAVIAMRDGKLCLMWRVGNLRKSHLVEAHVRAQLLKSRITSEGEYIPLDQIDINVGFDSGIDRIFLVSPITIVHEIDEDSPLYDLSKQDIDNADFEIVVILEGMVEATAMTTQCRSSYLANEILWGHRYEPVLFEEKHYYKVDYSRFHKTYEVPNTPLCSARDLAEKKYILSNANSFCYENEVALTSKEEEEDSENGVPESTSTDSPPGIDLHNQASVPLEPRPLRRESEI
CHT block conf: human CHT inhibition, confirmatory screen | shares compounds with CHT inh | CHT-expressing cells, choline membrane potential dye; LV-to-AA substituted CHT, HEK293 cells | CHT activity remaining % of control (stronger effect = lower value), % at 10 µM | 70% of 2,400 active | AID 493221;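 active means choline transporter activity left, mean of duplicates at 10 µM, below buffer-only control mean minus 3 SD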;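 further: depolarization triggered by choline at its EC90 following an EC20 pre-addition; 0% = hemicholinium-3 full block and 100% = buffer-only control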
HEK293 CHT ctr: counter-screen for CHT inhibitors: effect in parental HEK293 cells; shares compounds with CHT inh; membrane potential dye, choline response; active = decrease or increase beyond buffer ±3SD; membrane potential ratio readout (active if shifted either direction beyond buffer ±3SD; no single direction) at 10 µM; 4% of 2,400 active; AID 493222;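 further: parental cells lack the transporter so any hit is non-specific; ratio is peak minus trough fluorescence over baseline after EC90 choline challenge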
Active calls of the source: *.

What do the screens show for `O=C1c2ccccc2C(O)N1Cc1ccco1` (configuration not stated)?
CHT inh: inactive; TAG inh: -7; CHT PAM: inactive; Kir21 block: -0.89

How did O=C(CSc1n[nH]c(-c2ccccc2)n1)Nc1ncc(Br)cc1Br do in these assays?
CHT inh: -6.5*; CHT PAM: inactive; Kir21 block: -0.51; CHT block conf: 57%*; HEK293 CHT ctr: inactive

What do the screens show for `Cc1[nH]n(-c2ccccc2)c(=O)c1C(c1cccc([N+](=O)[O-])c1O)c1c(C)[nH]n(-c2ccccc2)c1=O`?
CHT inh: -7.2*; CHT PAM: inactive; Kir21 block: 0.04; CHT block conf: -6.2%*; HEK293 CHT ctr: inactive

What do the screens show for `CCC(C)(C)n1nnnc1C(c1ccccc1)N1CCN(Cc2ccccc2)CC1` (configuration not stated)?
CHT inh: inactive; TAG inh: 1; CHT PAM: inactive; Kir21 block: -1.1

How did CC1CCCCN1C(=S)NCCc1ccccc1 (configuration not stated) do in these assays?
CHT inh: inactive; TAG inh: 0; CHT PAM: inactive; Kir21 block: 1

What do the screens show for `Cc1ccc(NC(=O)CN2c3cccc4cccc(c34)S2(=O)=O)cc1`?
TAG inh: -17

Results for CCCOc1ccc(C(CC(=O)O)NC(=O)c2sc3ccccc3c2Cl)cc1 (configuration not stated) ?
CHT inh: -6.8*; TAG inh: 3; CHT PAM: inactive; Kir21 block: 0.15; CHT block conf: 25%*; HEK293 CHT ctr: inactive

Results for CCOCCCNC(=O)c1cc2c(-c3ccc(Cl)cc3)nn(C)c2s1 ?
CHT inh: inactive; TAG inh: 32; CHT PAM: inactive; Kir21 block: -0.02

How did O=C(NCc1ccco1)C1CCCN(c2ncnc3c2nc2n3CCCCC2)C1 (configuration not stated) do in these assays?
CHT inh: inactive; CHT PAM: inactive; Kir21 block: -3.4

What do the screens show for `CCN1CCN(c2cc(C)c3cc(NC(=O)c4cccc(OC)c4)ccc3n2)CC1`?
CHT inh: inactive; TAG inh: 4; CHT PAM: inactive; Kir21 block: 0.25

Results for COc1ccc(-n2cc(CNCCc3nc(C)cc(C)n3)c(-c3ccccc3Cl)n2)cc1 ?
CHT inh: inactive; TAG inh: 13; CHT PAM: inactive; Kir21 block: -1.3

Results for COc1ccc(C2=NN(c3ccc(C(=O)O)cc3)C(c3ccc(OC)c(OC)c3)C2)cc1 (configuration not stated) ?
CHT inh: -5.3*; CHT PAM: inactive; Kir21 block: 3.1; CHT block conf: 62%*; HEK293 CHT ctr: inactive

How did CSc1ccccc1C(=O)NCCS(=O)(=O)N1CCN(c2ccc(F)cc2)CC1 do in these assays?
CHT inh: -5.3*; TAG inh: -5; CHT PAM: inactive; Kir21 block: 1.5; CHT block conf: 38%*; HEK293 CHT ctr: inactive

Results for CNc1nc(-c2ccc3c(c2)CCN3C(=O)c2cccc(F)c2)cs1 ?
CHT inh: -5.2*; TAG inh: 6; CHT PAM: inactive; Kir21 block: 0.01; CHT block conf: inactive; HEK293 CHT ctr: inactive

What do the screens show for `COc1ccc(C2(O)CCN(C(=O)NC3CCCCC3)CC2)cc1`?
CHT inh: -7.8*; CHT PAM: inactive; Kir21 block: 0.77; CHT block conf: 36%*; HEK293 CHT ctr: inactive

Results for CCOc1ccc(CCNC(=O)CN2C(=O)c3cccnc3Oc3ccc(Cl)cc32)cc1 ?
CHT inh: inactive; CHT PAM: inactive; Kir21 block: -0.78

How did CCN(CC)CCOC(=O)c1c(C)n(C)c2ccc(OC)cc12 do in these assays?
CHT inh: inactive; TAG inh: 7; CHT PAM: inactive; Kir21 block: -1.7

How did CC(=O)[C@@H]1[C@@H](C)N(Cc2ccccc2)C(=O)N[C@H]1c1cccc(C(F)(F)F)c1 do in these assays?
CHT inh: inactive; TAG inh: -8; CHT PAM: inactive; Kir21 block: 1

What do the screens show for `CN1CCN(Cc2ccc(Sc3ccc(Cl)cc3)c([N+](=O)[O-])c2)CC1`?
CHT inh: -5.1*; TAG inh: -36; CHT PAM: inactive; Kir21 block: -5.3*; CHT block conf: 61%*; HEK293 CHT ctr: inactive
